Test results: the supplement of paper PMC11634586
Unmarked numbers belong to inactive results.

Test system: NCI-H1688
Assay: inhibition of cell viability relative to untreated control (fraction); higher = stronger growth inhibition, active = 0.5 or more
Conditions: 30 µM; 24 h
Method in brief: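 NCI-H1688 small cell lung cancer cells were seeded at 3 × 10^3 cells/well in 96-well plates and treated 24 h later with a natural compound library (TargetMol) at 30 µM for 24 h, at 37°C with 5% CO2. Viability was read in triplicate with Cell Counting Kit-8 as absorbance at 450 nm. Inhibition of cell viability is expressed as a fraction, derived from viability normalised to the untreated control.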

SMILES | inhibition of cell viability
O=C1c2cccc(O)c2C(=O)c2c(O)cccc21 [Antrapurol] | 0.783 (active)
Nc1ncnc2c1ncn2C1CC(O)C(CO)O1 (stereo unspecified) [2'-Deoxyadenosine monohydrate] | -0.0483
OC1OC[C@@H](O)[C@@H](O)[C@@H]1O (stereo partly drawn) [D(-)-Arabinose] | 0.0239
CC(C)(S)[C@@H](N)C(=O)O [Artamine] | 0.0772
C=CCSC[C@H](N)C(=O)O [S-allyl-L-cysteine] | -0.0574
CC(C)C[C@@H](NC(=O)[C@H](C)NC(=O)CNC(=O)[C@@H](NC=O)C(C)C)C(=O)N[C@@H](C)C(=O)N[C@@H](C(=O)N[C@H](C(=O)N[C@H](C(=O)N[C@@H](Cc1c[nH]c2ccccc12)C(=O)N[C@H](CC(C)C)C(=O)N[C@@H](Cc1c[nH]c2ccccc12)C(=O)N[C@H](CC(C)C)C(=O)N[C@@H](Cc1c[nH]c2ccccc12)C(=O)N[C@H](CC(C)C)C(=O)N[C@@H](Cc1c[nH]c2ccccc12)C(=O)NCCO)C(C)C)C(C)C)C(C)C [Gramicidin] | 0.981 (active)
